A selection: hits, their analogues and other compounds. The true share with any hit is near 4%.
D1 antagonist: blocks dopamine activation of the human D1 receptor | actives 3.2% (n = 360,000) | P21728 | activity change, negative = inhibition, % at 10 µM | HEK293 TREx D1 cells, calcium flux, dopamine EC80; active compounds read low | AID 504652; in the data active means activity change below about -30%
Target sequence (P21728 whole entry, looked up): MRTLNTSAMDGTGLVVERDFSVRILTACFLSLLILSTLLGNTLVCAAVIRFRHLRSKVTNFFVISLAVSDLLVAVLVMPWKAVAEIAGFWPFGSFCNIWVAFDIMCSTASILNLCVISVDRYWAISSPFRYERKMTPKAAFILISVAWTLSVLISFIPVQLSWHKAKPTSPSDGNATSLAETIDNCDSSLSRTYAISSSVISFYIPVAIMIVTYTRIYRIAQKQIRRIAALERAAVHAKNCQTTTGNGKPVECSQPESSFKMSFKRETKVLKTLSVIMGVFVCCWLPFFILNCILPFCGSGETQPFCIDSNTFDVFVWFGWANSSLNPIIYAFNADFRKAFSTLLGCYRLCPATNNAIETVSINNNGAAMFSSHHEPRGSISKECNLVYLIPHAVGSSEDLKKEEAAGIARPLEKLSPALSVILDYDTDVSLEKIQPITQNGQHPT
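HEK293 T-REx cells expressing inducible, force-coupled D1 receptor; no-wash Ca dye, 30–90 min RT. Cmpd → 180 s read at 1 Hz → EC80 DA → 180 s read.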
TRHR enhancer: TRH receptor (human) allosteric enhancement | P34981 | TRHR cells, fluo-8 calcium fluorescence, EC20 TRH enhancement | enhancement, % at 2 µM | actives 0.66% (n = 360,000); in the data active means enhancement above about 30%
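TRHR-expressing cells loaded with fluo-8 calcium dye were read kinetically (ex 480/em 530) during compound addition, then stimulated with an EC20 of TRH (10 nM final). Enhancement of the Gq-mediated intracellular calcium response was scored.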
D1 PAM: potentiators of human D1 dopamine receptor. P21728. HEK293 TREx D1 cells, calcium flux, dopamine EC20 potentiation. potentiation, % at 10 µM. actives 0.036% (n = 360,000). AID 504651; in the data active means potentiation above about 30%
Glioma ERSR ind: ER stress response induction in glioma; U87-MG GRP78 promoter luciferase reporter, 16 h; Potency, µM, most hits filed as activators; actives 0.02% (n = 420,000); AID 602332; active means well fitted activation curve with a large enough effect; inconclusive means small, poorly fitted or top-dose-only effect; inactive means no such curve, though single readings can be large or run the other way; further: series mostly up to about 76 µM; nearly all actives have a fitted effect of over 35% in size
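Stably transfected U87-MG glioma cells carrying a GRP78-based luciferase sensor; 16 h compound incubation. Luminescence end-point read 10 min after Bright-Glo addition at room temperature.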
D1 ag: agonists of human D1 dopamine receptor; activation, % at 2 µM; HEK293 T-REx D1 cells, calcium flux, agonist mode; P21728; actives 1% (n = 360,000)
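Inducible HEK293 T-REx D1 cells, force-coupled to calcium signalling, were plated at 4000 cells/well with tetracycline and held overnight at 30 C. After no-wash calcium dye loading, compound-evoked calcium rise over 180 s flagged agonists.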
TRHR ag: TRH receptor (human) agonism | P34981 | TRHR cells, calcium flux fluo-8, FDSS agonist mode | activation, % at 2 µM | actives 0.18% (n = 360,000) | AID 493084
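Fluo-8-loaded TRHR cells; 10 s baseline, compound added, kinetic Ca2+ fluorescence read 1/s, agonist mode.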
Of the large screens only hits and unclear results are named; the others gave an inactive call; ! = not active in a repeat. Unless noted, no stated cut-off is given here; in the data, active means activation above about 30%; inactive means the rest.

CCc1ccc(OCC(=O)NCc2nc(-c3cccc(C)c3)no2)c(Br)c1	D1 ag 38.1
CN1CCN(c2ccc(NC(=O)Cc3ccccc3)cc2)CC1	D1 antagonist -39
CCSc1ccccc1C(=O)N1CCN(c2nc3ccccc3s2)CC1	D1 ag 31 (no result: D1 antagonist)
Cc1ccc(S(=O)(=O)N(Cc2ccccc2)Cc2ccco2)cc1	D1 antagonist -31
c1ccc(CN2CCC(Nc3nc(-c4ccccc4)nc4ccccc34)CC2)cc1	none
O=C(NCc1ccc(/C=c2\sc3n(c2=O)CCN=3)o1)C(=O)Nc1ccccc1	none (no result: Glioma ERSR ind)
CCCCCCCNC(=O)c1cc(-c2ccncc2)nc2ccccc12	none
Cc1ccccc1C1(CC(=O)N2CCCCC2C)CC(=O)N(Cc2cccnc2)C1=O (stereo unspecified)	none (no result: D1 antagonist, TRHR enhancer, D1 PAM, D1 ag, TRHR ag)
COC(=O)c1ccc(NC(=O)CSCc2ccccc2C)cc1	TRHR enhancer 40
Cc1ccc(Oc2ccc(NC(=O)c3ccco3)cc2)cc1	D1 antagonist -47
O=C(C1=C(O)C(=O)N(CCN2CCOCC2)C1c1cccc(Br)c1)c1cc2ccccc2o1 (stereo unspecified)	none
CCCn1nnnc1COc1ccc(C(N)=O)cc1	none
Cc1cc(C)c2nc(/N=C(\N)NC(=O)c3ccccc3)nc(C)c2c1	none
Cc1ccc(S(=O)(=O)N2CCN(c3cc(-c4cccs4)nc4ccccc34)CC2)cc1	none (no result: D1 antagonist, TRHR enhancer, D1 PAM, D1 ag, TRHR ag)
Cc1ccc(NCc2n[nH]c(=S)n2Cc2ccccc2)cc1Cl	none
C=CCN(c1ccccc1)S(=O)(=O)c1cccc(C(=O)Nc2nnc(SCC)s2)c1	D1 antagonist -85.4
Cc1cc2[nH]c(=O)c(=O)[nH]c2cc1S(=O)(=O)Nc1cccc(C(F)(F)F)c1	none
CCOC(=O)c1cc(-c2ccc(OC)cc2)n(CCC(=O)Nc2cccc(C(C)=O)c2)c1C	none
CN=c1scc(-c2cccs2)n1/N=C/c1ccc(O)c(O)c1O	D1 antagonist -89.3
Cc1ccc2nc(/C(C#N)=C/c3ccc(-c4cccc([N+](=O)[O-])c4)o3)[nH]c2c1	D1 ag 47
O=C(Nc1nnc(-c2ccc3c(c2)CCCC3)o1)c1c(F)cccc1F	none
Cc1ccc(NC(=O)c2ccc3c(=O)n4c(nc3c2)CCC4)cc1F	none
COC(=O)c1cc(NC(=O)c2cccc(Cl)c2)c(=O)oc1/C=C/Nc1cc(C)cc(C)c1	D1 antagonist -34.1, D1 ag 102.2, TRHR ag 37.7 (no result: Glioma ERSR ind)
Cc1cc(OCC(=O)N(Cc2ccco2)c2c(N)n(Cc3ccccc3)c(=O)[nH]c2=O)ccc1Cl	none (no result: D1 PAM)
O=C(O)c1ccccc1N/N=C/C1=C(N2CCOCC2)C(=C\c2ccccc2)/CC1	D1 antagonist -30.4
Cc1c(F)cccc1Cn1cnc2c(cnn2C(C)(C)C)c1=O	none (no result: D1 antagonist, TRHR enhancer, D1 PAM, D1 ag, TRHR ag)
CN(C)S(=O)(=O)c1ccc(NC(=O)C2COc3ccccc3O2)cc1 (stereo unspecified)	none
CCNc1ncc2nc(C)c(=O)n(Cc3cccs3)c2n1	none (no result: D1 antagonist, TRHR enhancer, D1 PAM, D1 ag, TRHR ag)
CSc1ccccc1NC(=O)c1cccs1	D1 antagonist -64.7
O=C(N/N=C/c1cc2c3c(c1O)CCCN3CCC2)c1ccccc1O	D1 ag 30.9
COc1ccc(NC(=S)NC(C)Cc2cccs2)cc1 (stereo unspecified)	none
COc1cc(C)nc(N(C)C(C)=O)n1	D1 antagonist -34
COc1cccc(NC(=S)N2CCc3cc(OC)c(OC)cc3C2)c1	none
O=C(NC1CCCC1)C(c1ccc(F)cc1)N(Cc1ccccc1Cl)C(=O)CCl (stereo unspecified)	none
O=C(NCC(c1ccc2c(c1)OCO2)N1CCOCC1)c1ccccc1F (stereo unspecified)	none
COc1ccc(CCNC(=O)C(=O)NCC2OCCN2S(=O)(=O)c2ccc3c(c2)OCCO3)cc1OC (stereo unspecified)	D1 antagonist -75
Nc1nc(COc2ccc(Cl)cc2)cs1	TRHR enhancer 38
COc1ccc(C(C(=O)NC2CCCC2)N(Cc2ccco2)C(=O)c2snc(C(N)=O)c2N)cc1OC (stereo unspecified)	D1 antagonist -33
COc1ccc(C(=O)Nc2ccc(SC(F)F)cc2)cc1	D1 ag 46

Screening data from PubChem BioAssay.
